# PERK inh – human PERK inhibition, primary cell-based screen; Q9NZJ5; CHO PERK-DD fusion, SEAP luminescence translation reporter; inhibition, % at 5.6 µM; hit rate 0.17% among 220,000;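 active = inhibition above the mean inhibition of all tested compounds plus 3 SD, set separately per screening campaign, cut at about 2.9% in these data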;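 also: PERK kinase domain activated by AP20187 dimerizer at 100 nM; 0% = DMSO with dimerizer and 100% = rapamycin at 8.4 µM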
# EP2 modulator – modulators of human EP2 prostaglandin E2 receptor; EP2-expressing cells, cAMP HTRF FRET, PGE2 co-stimulation; induction, % at 25 µM; hit rate 0.83% among 260,000; AID 940;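 active = compounds whose cAMP rise, as percent of the full-agonist control response, exceeds 60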;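 also: rat C6 glioma line stably carrying human EP2 under a CMV promoter; the protocol text gives 20 µM as final concentration; 100% = response of wells given 1 µM PGE2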
# Target sequence (P43116 whole entry, looked up): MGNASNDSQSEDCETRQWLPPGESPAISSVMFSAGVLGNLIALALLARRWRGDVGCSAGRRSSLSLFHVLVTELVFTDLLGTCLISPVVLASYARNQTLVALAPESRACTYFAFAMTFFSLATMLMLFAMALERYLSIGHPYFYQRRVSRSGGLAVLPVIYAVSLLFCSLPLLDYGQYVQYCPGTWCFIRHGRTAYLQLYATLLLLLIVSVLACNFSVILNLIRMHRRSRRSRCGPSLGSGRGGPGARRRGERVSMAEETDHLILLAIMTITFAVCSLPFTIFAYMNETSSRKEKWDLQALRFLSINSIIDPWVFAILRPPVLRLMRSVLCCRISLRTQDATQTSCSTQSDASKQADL
# eIF4E 4G PPI – inhibitors of eIF4E and eIF4G interaction in translation initiation; P63073+Q04637; TR-FRET eIF4E-eIF4GI(517-606) binding, 2 h; hit rate 0.37% among 220,000; inhibition, % at 21.7 µM;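 active = inhibition above about 30%, limit read from the data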;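 also: 0% = full FRET control wells and 100% = background wells lacking eIF4GI fragment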
# EP2 antag – blocks the human prostaglandin E2 receptor EP2 | P43116 | hit rate 0.52% among 260,000 | inhibition, % at 25 µM | C6 glioma cells expressing human EP2, cAMP TR-FRET; cells stimulated with saturating PGE2 | AID 1422;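 active = percent inhibition above 40 after rounding to a whole number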;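 also: rat C6 glioma host cells with rolipram phosphodiesterase inhibitor present; the protocol text gives 20 µM as final concentration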
# * hit, by the source's call; . = no result shown; [ ] = remark or other dose. In the library only some 1.8% were active in any assay of this set; here they are far more common.
SMILES,PERK inh,EP2 modulator,eIF4E 4G PPI,EP2 antag
C[C@]12CC[C@@H](O)CC1CC[C@@H]1[C@@H]2CC[C@]2(C)C(=O)CC[C@@H]12 (stereo not given in full),.,19,.,18
CC/C(CC(c1ccccc1)c1c(O)c2ccccc2oc1=O)=N\NC(N)=S (stereo not given),1,40,3,4
O=C(Nc1ccccc1O)c1ccc(Cl)c(S(=O)(=O)N2CCCCCC2)c1,.,-80,.,6
COc1ccc(OCC(=O)N2CCN(C3CCCCCC3)CC2)cc1,.,-55,.,7
CCCCn1c(=O)c(C(=O)NCc2ccncc2)c(O)c2ccccc21,1,63*,-6,17
COc1cccc(CN2CCN(C(=O)Cc3n[nH]c(=O)c4ccccc34)[C@@H](C)C2)c1,.,4,.,.
COc1ccc(CN2C3CCC2CC(O)(c2ccccc2F)C3)cc1OC(C)C (stereo not given),.,-13,.,6
C[C@@]12C[C@@H](c3ccoc3)OC(=O)[C@@H]1CC[C@]1(C)C2[C@H]2C=C[C@]1(O)C(=O)O2 (stereo not given in full),.,14,.,10
O=C(Nc1ccc(F)cc1)c1c(O)c2c(n(Cc3ccccc3)c1=O)CCCC2,0,54,5,8
COc1cccc(CNC(=O)CN2C3CCC2CC(O)(c2ccco2)C3)c1 (stereo not given),.,-35,.,.
CC1(C)C[C@H]2C=C(C=O)[C@]3(C=O)C[C@]3(C)[C@H]2C1,0,-34,10,88*
CCN1CC2(C)CC[C@H](OC)[C@]34C2[C@H](O)C2(OCO[C@@]25C[C@H](OC)[C@H]2C[C@]3(O)C5[C@H]2O)C14,.,-4,.,9
COc1ccc(-n2c(/C=C/c3ccccn3)nc3ccccc3c2=O)cc1,.,-1,.,12
CO[C@@H]([CH2][Hg][n]1cnc2c1c(=O)n(C)c(=O)n2C)CN1C(=O)c2ccccc2S1(=O)=O,.,30,.,49*
O=C1C(=O)c2ccccc2-c2ccccc21,3,-38,-1,45*
COC(=O)c1c(C)ccc2c(O)c3c(cc12)C(=O)c1c2c(cc(O)c1C3=O)[C@@]1(C)O[C@@](C)(O2)[C@@H](O)[C@H](N(C)C)[C@H]1O,.,12,.,42*
CC1(C)CC2(CCCN(CCC(N)=O)C2)CCO1 (stereo not given),.,10,.,14
COc1ccc(-n2c(SCCN3CCCCC3)nc3ccccc3c2=O)cc1,.,-8,.,8
CN1/C(=C\C=C\C2=[N+](C)c3ccc4ccccc4c3C2(C)C)C(C)(C)c2ccccc21,-3,-46,-169,114*
CN1CCN(c2c(N)c(=O)oc3ccccc23)CC1,-1,16,4,22
CN(C)CCN(Cc1ccccc1F)C(=O)Cc1cn2ccsc2n1,.,4,.,5
O=C1N[C@]2(CN3CCC2CC3)C(=O)N1CN(Cc1ccccc1)c1ccccc1,.,8,.,54*
CC1OC(=O)[C@@H](C(C)C)NC(=O)C(C(C)C)OC(=O)[C@H](C(C)C)NC(=O)C(C)OC(=O)[C@@H](C(C)C)NC(=O)C(C(C)C)OC(=O)[C@H](C(C)C)NC(=O)C(C)OC(=O)[C@@H](C(C)C)NC(=O)C(C(C)C)OC(=O)[C@H](C(C)C)NC1=O (stereo not given in full),.,12,.,10
Cc1ccc(-c2nc(C)sc2CC(=O)N(C)CCN(C)C)c(C)c1,.,-2,.,32
COc1ccc2c(c[n+](C)c3c4cc5c(cc4ccc23)OCO5)c1OC,.,-26,.,118*
SMILES,PERK inh,EP2 modulator,eIF4E 4G PPI,EP2 antag
CC(Cc1ccccn1)N(C)Cc1cnc(N2CCCCC2)nc1 (stereo not given),.,-19,.,6
C[N+]1(C)C2CCC1CC(OC(=O)c1ccco1)C2 (stereo not given),3.3*,28,0,7
O=C(CN1C2CCC1CC(O)(c1ccccc1F)C2)NC1CCS(=O)(=O)C1 (stereo not given),.,7,.,7
C[N+]1(C)C2CC(OC(=O)[C@H](CO)c3ccccc3)CC1C1OC12 (stereo not given in full),.,46,.,7
CCn1c(C)cc(/C=C2\C(=O)NC(=O)N(c3ccccc3C)C2=O)c1C,0,-17,0,6
O=C(c1ncoc1-c1ccc(F)cc1)N1CC2CC(C1)c1cccc(=O)n1C2 (stereo not given),.,-17,.,4
NC(=O)c1cn(C2OC(CO)C(O)C2O)c2ncnc(N)c12 (stereo not given),5.3*,12,-6,19
O=C1NC(=O)N(Cc2ccc(F)cc2)C(=O)/C1=C/c1cccs1,1,-65,4,93*
CCCc1nc2ccccc2c(=O)n1-c1ccc(Cl)cc1,.,25,.,10
O=C1NC(=O)N(c2ccc3c(c2)OCO3)C(=O)/C1=C/c1cccs1,1,-84,0,92*
O=C(Cn1ccc2ccccc2c1=O)NCC(=O)N1CCC2(CC1)OCCO2,-1,-21,6,9
O=C(Nc1cccnc1)c1c(O)c2c(n(Cc3ccccc3)c1=O)CCCC2,0,34,61*,2
Cn1ccnc1C1(O)CC2CCC(C1)N2CC(=O)Nc1ccc2c(c1)OCO2 (stereo not given),.,-27,.,.
O=C(O)C[C@@H]1OCC=C2CN3CC[C@]45c6ccccc6N[C@H]4[C@H]1[C@H]2C[C@H]35,.,1,.,51*
Cc1nn(CCC#N)c2c1P(=S)(N1CCCC1)OC(c1ccc(F)cc1)=N2 (stereo not given),1,42,32*,5
C#CCOc1ccc(CN2C3CCC2CC(O)(c2ccc(OC)cc2)C3)cc1OC (stereo not given),.,-24,.,6
Cc1ccc(CN(Cc2ccccc2)C(=S)NCC(=O)N2CCC3(CC2)OCCO3)o1,-1,22,80*,8
COc1ccc(-n2c(C)nc3c(Br)cc(Br)cc3c2=O)cc1,.,28,.,16
COc1cccc2c1C(=O)c1c(O)c3c(c(O)c1C2=O)C[C@](O)(/C(C)=N/O)C[C@@H]3O[C@@H]1C[C@H](N)[C@@H](O)[C@H](C)O1,.,8,.,46*
CC(C)c1ccc(C(c2c(O)c3ccccc3oc2=O)c2c(O)c3ccccc3oc2=O)cc1,.,-11,.,70*
C=C1C(=O)O[C@@H]2C[C@@H](C)[C@@H]3C=CC(=O)[C@@]3(C)[C@@H](OC(=O)CC(=O)O[C@H]3[C@@H]4C(=C)C(=O)O[C@@H]4C[C@@H](C)[C@@H]4C=CC(=O)[C@]43C)[C@H]12,.,-44,-4,166*
CSc1ccc2c(c1)c(CCN)c(C)n2Cc1ccccc1Cl,.,-3,.,104*
C[C@H]1CC[C@@H]2[C@@H](C)[C@H]3[C@H](C[C@H]4[C@@H]5CC=C6C[C@@H](O[C@@H]7O[C@H](CO)[C@H](O)[C@H](O[C@@H]8O[C@H](CO)[C@@H](O)[C@H](O)[C@H]8O)[C@H]7O[C@@H]7O[C@@H](C)[C@H](O)[C@@H](O)[C@H]7O)CC[C@]6(C)[C@H]5CC[C@]34C)N2C1,1,-72,-1,88*
O=C(O)C(Oc1nc(=S)[nH]c(=S)[nH]1)(c1ccc(Cl)cc1)c1ccc(Cl)cc1,.,9,.,50*
C#CCOc1ccccc1CN1C2CCC1CC(O)(c1ccccc1F)C2 (stereo not given),.,-35,.,6
CC[C@@H](C(N)=O)N1CCCC1=O,2,.,98*,16
CCCC/C(C)=C/[C@@H](NP(=O)(c1ccccc1)c1ccccc1)c1ccccc1,-1,64*,6,8
